# Some of the results follow. The hit rate among all sequences tested is not known here.
# B1: HC2510 (peptide)
# chain: CASTVCSAHLAGNASASA
# B2: FS-747 (peptide)
# chain: CAALNRRKKQAGNASASA
# B3: FS-22 (peptide)
# chain: CAELSRTGRSAGNASASA
# B4: FS-748 (peptide)
# chain: CAALNRTGRSAGNASASA
# B5: FS-1492 (peptide)
# chain: CATCNRRKKEAGNASASA
# B6: HC1022 (peptide)
# chain: CAMLAEQFKQAGNASASA
# B7: FS-1417 (peptide)
# chain: CASRVRTGRSAGNASASA
# B8: HC1553 (peptide)
# chain: CASCSSNVSVAGNASASA
# B9: HC2051 (peptide)
# chain: CAVVCCSDSYAGNASASA
# B10: FS-1333 (peptide)
# chain: CAGSCRRARSAGNASASA
# B11: FS-845 (peptide)
# chain: CAQDARRARSAGNASASA
# B12: NG2 (peptide)
# chain: CAPYILKRGSAGNASASA
# B13: HC2396 (peptide)
# chain: CAEVPCHRGSAGNASASA
# B14: HC1254 (peptide)
# chain: CAGRRLARGSAGNASASA
# B15: FS-900 (peptide)
# chain: CAYGLRDARSAGNASASA
# B16: FS-519 (peptide)
# chain: CAYGRRRRRSAGNASASA
# B17: HC954 (peptide)
# chain: CAVAYQATVCAGNASASA
# B18: HC916 (peptide)
# chain: CAMFDSSVLCAGNASASA
# B19: FS-1668 (peptide)
# chain: CADGRRFRQAAGNASASA
# B20: HC1944 (peptide)
# chain: CAICTTPCSGAGNASASA
# B21: HC2530 (peptide)
# chain: CASTPCSVHLAGNASASA
# B22: HC589 (peptide)
# chain: CALHVWIPPLAGNASASA
# B23: FS-532 (peptide)
# chain: CAGRRRRHRSAGNASASA
# B24: FS-841 (peptide)
# chain: CAPPRRLRRSAGNASASA
# B25: FS-88 (peptide)
# chain: CARSGRRRRSAGNASASA
# B26: HC421 (peptide)
# chain: CARSGAPTYSAGNASASA
# B27: FS-872 (peptide)
# chain: CASRRRRARSAGNASASA
# B28: FS-35 (peptide)
# chain: CAIPKRLRRSAGNASASA
# B29: FS-1926 (peptide)
# chain: CARSGRSRSRAGNASASA
# B30: HC1620 (peptide)
# chain: CAAWRHRARSAGNASASA
# B31: HC537 (peptide)
# chain: CAILNAASLAAGNASASA
# B32: HC77 (peptide)
# chain: CATTPCYGSWAGNASASA
# B33: HC236 (peptide)
# chain: CALAHGVRVLAGNASASA
# B34: HC215 (peptide)
# chain: CAPTDPRRRSAGNASASA
# B35: FS-1273 (peptide)
# chain: CARSTRDRRSAGNASASA
# B36: FS-948 (peptide)
# chain: CAPPRRRRRSAGNASASA
# B37: FS-1383 (peptide)
# chain: CAPPWRLRRSAGNASASA
# B38: FS-72 (peptide)
# chain: CAPPRRRARSAGNASASA
# B39: HC2491 (peptide)
# chain: CASDPCSAHLAGNASASA
# B40: HC2467 (peptide)
# chain: CAFTPCSAHLAGNASASA
# B41: HC1894 (peptide)
# chain: CATTPCSKSWAGNASASA
# B42: HC230 (peptide)
# chain: CALVGAPLGGAGNASASA
# B43: HC2329 (peptide)
# chain: CAEYPCHRPSAGNASASA
# B44: FS-528 (peptide)
# chain: CAFYNRRRRSAGNASASA
# B45: FS-1503 (peptide)
# chain: CAWWRRRRRSAGNASASA
# B46: FS-1180 (peptide)
# chain: CAWLIRRRRSAGNASASA
# B47: FS-3212 (peptide)
# chain: CARSTRDVQAAGNASASA
# Molecular target: furin, P09958
# Experiment: furin cleavage Z-score vs untreated control; higher = more cleavage, active = 3.5 or more, inactive = 1 or less, 8 variable residues between constant flanks
# Procedure, shortened: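 Peptides 8 residues long, fused to a cDNA oligonucleotide, were fixed to magnetic beads by the N-terminus and exposed to purified furin. The 0.01 ml reactions contained 50 mM HEPES pH 7.5 with CaCl2 and NaCl at 1:10 enzyme:substrate and ran 7.5, 15 or 30 min. For the cleavage Z-score, log counts of sequenced released DNA were compared with furin-free reactions, lowess-adjusted and scaled by median absolute deviation.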
# Sequence of furin, P09958 (P09958 whole entry): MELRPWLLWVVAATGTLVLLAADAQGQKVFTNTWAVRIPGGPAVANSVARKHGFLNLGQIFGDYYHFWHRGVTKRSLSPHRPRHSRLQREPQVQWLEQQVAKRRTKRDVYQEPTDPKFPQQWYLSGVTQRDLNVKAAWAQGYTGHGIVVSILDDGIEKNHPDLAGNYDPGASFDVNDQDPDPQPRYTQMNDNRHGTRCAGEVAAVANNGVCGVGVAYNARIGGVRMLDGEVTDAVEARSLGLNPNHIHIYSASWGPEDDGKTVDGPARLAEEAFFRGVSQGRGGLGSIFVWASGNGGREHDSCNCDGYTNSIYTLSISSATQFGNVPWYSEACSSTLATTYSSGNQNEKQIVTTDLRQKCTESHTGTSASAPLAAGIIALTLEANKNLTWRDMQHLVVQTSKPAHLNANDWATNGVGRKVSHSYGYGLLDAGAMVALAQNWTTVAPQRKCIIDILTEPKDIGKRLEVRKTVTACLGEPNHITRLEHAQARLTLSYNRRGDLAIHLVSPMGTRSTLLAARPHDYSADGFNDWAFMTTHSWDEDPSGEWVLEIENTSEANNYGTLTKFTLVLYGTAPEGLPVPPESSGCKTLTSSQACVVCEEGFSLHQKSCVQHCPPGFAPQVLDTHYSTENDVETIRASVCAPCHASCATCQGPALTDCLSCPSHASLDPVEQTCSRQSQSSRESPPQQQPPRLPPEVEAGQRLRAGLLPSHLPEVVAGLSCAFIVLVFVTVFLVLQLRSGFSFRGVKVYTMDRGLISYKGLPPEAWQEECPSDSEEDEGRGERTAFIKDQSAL
Sequence,furin cleavage Z-score (7.5 min),furin cleavage Z-score (15 min),furin cleavage Z-score (30 min)
B1,0.637 (inactive),0.629 (inactive),0.755 (inactive)
B2,3.62 (active),5.46 (active),3.99 (active)
B3,3.94 (active),5.44 (active),5.19 (active)
B4,9.18 (active),11.6 (active),9.72 (active)
B5,0.181 (inactive),1.51,1.86
B6,1.62,-0.39 (inactive),0.514 (inactive)
B7,9.44 (active),9.57 (active),7.69 (active)
B8,1.25,-0.606 (inactive),0.334 (inactive)
B9,-1.19 (inactive),0.168 (inactive),-0.153 (inactive)
B10,8.24 (active),6.66 (active),7.27 (active)
B11,6 (active),7.49 (active),7.26 (active)
B12,1.17,0.28 (inactive),0.586 (inactive)
B13,0.0196 (inactive),1.61,1.87
B14,3.43,4.7 (active),6.13 (active)
B15,-0.0484 (inactive),-0.398 (inactive),-0.0248 (inactive)
B16,9.52 (active),10.7 (active),8.36 (active)
B17,-0.525 (inactive),-0.292 (inactive),-0.577 (inactive)
B18,-1.5 (inactive),-1.04 (inactive),0.432 (inactive)
B19,-1.15 (inactive),-1.53 (inactive),-0.448 (inactive)
B20,-1.41 (inactive),-0.982 (inactive),0.0737 (inactive)
B21,-0.933 (inactive),0.438 (inactive),1.38
B22,1.25,1.42,0.509 (inactive)
B23,9.48 (active),10.3 (active),6.94 (active)
B24,5.16 (active),4.08 (active),3.48

Sequence,furin cleavage Z-score (7.5 min),furin cleavage Z-score (15 min),furin cleavage Z-score (30 min)
B25,5.85 (active),5.32 (active),4.99 (active)
B26,0.424 (inactive),-0.13 (inactive),-0.882 (inactive)
B27,8.77 (active),9.73 (active),7.27 (active)
B28,1.85,0.768 (inactive),1.2
B29,-0.645 (inactive),-0.505 (inactive),-1.41 (inactive)
B30,0.0962 (inactive),1.9,1.59
B31,-1.87 (inactive),-0.982 (inactive),0.861 (inactive)
B32,0.0798 (inactive),1.4,-0.0858 (inactive)
B33,0.101 (inactive),1.37,0.879 (inactive)
B34,0.57 (inactive),3.28,0.563 (inactive)
B35,11.6 (active),13.1 (active),9.03 (active)
B36,8.33 (active),8.78 (active),7.37 (active)
B37,9.19 (active),9.31 (active),7.39 (active)
B38,11.2 (active),10.8 (active),7.57 (active)
B39,-0.0824 (inactive),0.0077 (inactive),0.561 (inactive)
B40,-2.12 (inactive),-1.48 (inactive),-1.08 (inactive)
B41,0.86 (inactive),-0.828 (inactive),1.43
B42,0.473 (inactive),0.0326 (inactive),-0.438 (inactive)
B43,-1.31 (inactive),-1.61 (inactive),0.059 (inactive)
B44,10.4 (active),10.5 (active),8.75 (active)
B45,12.2 (active),12.2 (active),8.61 (active)
B46,13.7 (active),13.5 (active),11.2 (active)
B47,6.84 (active),7.38 (active),6.15 (active)

# From the supplement of paper PMC3545927
